Most compounds without a hit are left out; they make up all but 2.8% or so of the library.
KKLEB tox: reduces viability of KKLEB cystic fibrosis airway cells | KKLEB CF airway cells viability, ATPlite luminescence, overnight; active compounds read low; cells stimulated with P. aeruginosa culture filtrate | activity change (cytotoxicity), % at 5 µM | actives 0.36% (n = 360,000) | AID 602141;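 active means corrected activity change at or below -50% at 5 µM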
Peg3 prom inh: inhibitors of Peg3 promoter | HeLa PEG-Prom luciferase reporter, luminescence, overnight | inhibition, % at 20 µM | actives 1.7% (n = 360,000) | AID 588405;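 active means inhibition of at least 50% at 20 µM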
CF NFkB inh: cystic fibrosis NF-kB activation inhibition; KKLEB NF-kB-GFP reporter, PAF-induced, GFP fluorescence overnight; inhibition, % at 5 µM; actives 0.86% (n = 360,000);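 active means at least 50% inhibition at 5 µM, scaled per plate between neutral and stimulator controls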;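 further: PAF is a Pseudomonas aeruginosa culture filtrate used as stimulus; plate controls were PAF-stimulated DMSO wells for no effect and unstimulated DMSO wells for full effect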
Shn3 inh set2: Schnurri-3 reporter inhibition in Clone20 osteoblasts; Clone20 osteoblast Shn3 3'UTR firefly luciferase, 24 h; inhibition, % at 12.5 µM; actives 0.52% (n = 360,000); AID 588674;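 active means mean inhibition of at least 75% with every replicate also reaching 75%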;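 further: 0% = median of neutral control wells and 100% = pilot-screen positive control compound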
MITF TRPM1 inh: reduces MITF-dependent TRPM1 promoter luciferase signal | SK-MEL-5 TRPM1 promoter luciferase, 24 h | inhibition, % at 12.5 µM | actives 0.83% (n = 330,000) | AID 488899;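 active means mean inhibition across replicates of 60% or more, whatever share of single replicates reaches that level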
HIF-2a inh: blocks HIF-2a reporter activity; actives 0.72% (n = 360,000); AID 624352; inhibition, % at 18.8 µM; 786-0 RCC cells HIF-2a reporter, luciferase luminescence, overnight;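 active means inhibition of the luminescence signal of 40% or more relative to plate controls, in a single-dose primary screen at 18.75 µM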
An asterisk follows results filed as active; . = no result shown.

SMILES	KKLEB tox	Peg3 prom inh	CF NFkB inh	Shn3 inh set2	MITF TRPM1 inh	HIF-2a inh
CN1CCN(c2ccc(NC(=O)c3ccc(-c4ccc(Br)cc4)o3)cc2)CC1	-36	89*	-23	17	12	-16
CS(=O)(=O)c1ccc2nc(NC(=O)c3ccco3)sc2c1	-11	-147	25	-34	-21	-132
Cc1cc(-n2c(C)cc(C(=O)CCl)c2C)no1	-12	75*	50	27	76*	14
CCCCCCN1C=CC=C/C1=C\C=C(C#N)C#N	-18	34	-5	7	2	15
O=C(O)c1cncc(C#CCC2CCCCC2)c1	-6	-194	0	-6	-50	-218
O=C(CSc1n[nH]c(-c2ccccn2)n1)Nc1ccc(F)cc1	10	32	-10	82	12	14
Nc1sc(-c2ccccc2)cc1C(=O)N1CCN(c2ccccc2)CC1	.	.	.	.	.	5
COc1ccc2sc(N(CCCN(C)C)C(=O)c3ccc(S(=O)(=O)N4CCCC4)cc3)nc2c1	-19	-81	12	-10	-2	-53
O=C(Cn1c(=O)oc2ccccc21)N1CCCC1	5	8	-15	0	4	17
COc1ccc(/C=N/NC(=O)Nc2cccc3nsnc23)c(OC)c1	-1	-5	14	-21	-15	24
COc1cc(NC(=O)COc2ccc(-n3cnnn3)cc2)c(OC)cc1Cl	-49	59*	37	7	11	14
CCc1ccccc1NC(=O)C1CCCN(S(=O)(=O)c2ccc3c(c2)CC(C)N3C(C)=O)C1 (stereo not drawn)	-2	17	1	12	10	5
COc1ccccc1/C=C/C(=O)/C=C/c1ccccc1O	-13	101*	-7	-12	66*	-12
O=C(c1ccc(-c2ccccc2)cc1)c1ccccc1C(=O)N1CCOCC1	-11	-23	-14	-13	-9	-22
Cn1cc(/C=C/c2cc[n+](C)cc2)c2cc(Cl)ccc21	-5	51*	-54	-7	55	18
CC(C)(C)c1nnc(N/N=C/c2ccccc2)n(N)c1=O	-4	-49	-4	-36	-4	-75
NC(COCc1ccccc1)c1csc(Nc2nncc3ccccc23)n1 (stereo not drawn)	-38	38	19	10	.	-3
Cn1nc(C(C)(C)C)cc1C(=O)N1CCCCC1c1cc(C(=O)NCc2cccnc2)no1 (stereo not drawn)	-12	13	-6	67	.	-14
CC1=C(C#N)C(C(F)(F)F)(C(F)(F)F)N=C(c2ccco2)N1	-2	18	-17	89*	10	2
CN1CCc2c(sc(NC(=O)c3cc(Cl)sc3Cl)c2C(N)=O)C1	13	-39	-8	-16	.	-75
Cc1cc(O)c(C(=O)/C=C/c2ccc(Cl)cc2)c(=O)o1	8	-119	-20	-9	-10	-97
CC#CCN1c2ccccc2[C@]23C[C@@H](C(=O)OC)N(C(=O)C4CCC4)C2=NC(C(=O)OC)=C(C(=O)OC)[C@H]13	-6	75*	27	-22	-9	15
COc1cc(-c2cnc3c(NC=O)cc(-c4ccc(S(C)(=O)=O)cc4)cn23)cc(OC)c1OC	-11	23	27	6	.	13
CCN(CC)CC#CCC(OC)(c1ccccc1)c1ccccc1	2	0	-10	4	-6	11
CCCN(CCC)C(=O)CSc1nc2ccccc2c(=O)n1CC1COc2ccccc2O1 (stereo not drawn)	-11	51*	-14	2	7	14
SMILES	KKLEB tox	Peg3 prom inh	CF NFkB inh	Shn3 inh set2	MITF TRPM1 inh	HIF-2a inh
Cc1ccc2oc(/N=C(\N)NC(=O)C3CC3)nc2c1	-1	-150	-8	3	6	-123
Cc1ccc(NC(=S)N/N=C/c2ccc(Cl)c([N+](=O)[O-])c2)cc1	17	86*	-13	1	-9	-19
CCN(CC)c1ccc(/C=N/NC(=O)CNC(=O)C2COc3ccccc3O2)c(O)c1 (stereo not drawn)	-30	50*	12	90*	55	-3
COc1cc2c(cc1OC)C(=O)C(c1ccc3c(c1)OCO3)CC2 (stereo not drawn)	3	-15	-33	5	.	-27
Cc1ccc(-n2sc3cc(F)ccc3c2=O)c(C)c1	6	28	27	16	.	-32
CC(=O)OCC(=O)[C@@]1(O)CC[C@H]2[C@@H]3CCC4=CC(=O)C=C[C@]4(C)[C@H]3C(=O)C[C@@]21C	18	-5	19	0	.	-147
O=C(O)c1ccc(C(=O)Nc2ccc(F)cc2)cc1	-6	8	-16	8	106*	1
NC(=O)C1CCN(c2ncnc3c2c(-c2ccccc2)cn3-c2ccccc2)CC1	-3	61*	17	-10	-5	22
CC(=O)OCC(=O)[C@@]12OC3(CCCC3)O[C@@H]1C[C@H]1[C@@H]3CCC4=CC(=O)C=C[C@]4(C)[C@@]3(F)[C@@H](O)C[C@@]12C	14	-4	82*	27	3	26
O=C(O)c1cccc(NC(=S)NC(NC(=O)c2cccc([N+](=O)[O-])c2)C(Cl)(Cl)Cl)c1 (stereo not drawn)	-7	-6	8	-19	25	-6
O=C(N/N=C/c1cc(Cl)ccc1O)C(=O)Nc1ccccc1OC(F)(F)C(F)F	-16	60*	4	88*	65*	-9
Cc1ccc(C(=O)c2ccc(O)cc2)cc1C	3	-128	5	-40	-35	-126
COc1ccc(C(=O)/C=C/c2ccc(N3CCCCC3)c([N+](=O)[O-])c2)c(OC)c1	4	39	-8	-3	4	41*
Oc1cccc(-c2nnc(-c3cccc(O)c3)nn2)c1	-60*	-13	-2	81	23	-12
CC(=O)c1ccc(-c2ccc(C(=O)Nc3nc(C)c(C(C)=O)s3)o2)cc1	8	-5	-27	-6	-13	-18
CCOc1cc(C(=O)CSc2nnc(CNc3ccc(Cl)cc3)o2)ccc1NC(=O)CC	2	66*	5	84*	85*	3
CCc1ccc(CNCc2ccc(OCC(O)CN(C)Cc3ccccc3)cc2)nc1 (stereo not drawn)	-2	10	6	86*	6	0
COc1cc(C2C3=C(COC3=O)OC(C)(C)Oc3cc4c(cc32)OCO4)cc(OC)c1OC (stereo not drawn)	-40	-21	64*	-1	54	23
O=C1C=C(Nc2cccnc2)c2ccccc2C1=O	10	25	54*	11	101*	17

Screens: PubChem BioAssay, several laboratories
